GDH-TPI counter-1: counter-screen for M. tuberculosis FBA inhibitors: GDH-TPI coupled enzymes | 360,000 tested, 1.2% active | GDH-TPI coupled enzyme counterscreen, NADH absorbance | inhibition, % at 4.8 µM
CCHFV vOTU inh: CCHFV vOTU protease inhibition | Pep-AMC fluorescence | inhibition, % at 11.5 µM | 370,000 tested, 0.55% active | AID 651958
FBA Mtb inh: inhibits M. tuberculosis FBA enzyme | P9WQA3 | purified M. tuberculosis FBA, fluorescence read-out | inhibition, % at 1 µM | 360,000 tested, 2.3% active | AID 588726; in the data active = inhibition above about 27%
Target sequence (P9WQA3 whole entry, looked up): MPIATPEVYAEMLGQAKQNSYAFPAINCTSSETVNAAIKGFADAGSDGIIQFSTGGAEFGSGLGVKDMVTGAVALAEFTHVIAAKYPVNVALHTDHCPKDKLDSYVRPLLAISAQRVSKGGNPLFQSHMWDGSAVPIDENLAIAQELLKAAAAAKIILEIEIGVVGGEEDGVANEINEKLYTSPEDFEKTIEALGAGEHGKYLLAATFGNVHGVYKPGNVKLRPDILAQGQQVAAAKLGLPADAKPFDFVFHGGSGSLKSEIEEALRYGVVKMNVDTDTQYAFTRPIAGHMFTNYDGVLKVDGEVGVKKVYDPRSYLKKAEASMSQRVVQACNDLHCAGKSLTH
Mtb bLac sens: beta-lactam sensitization of Mtb H37Rv; 330,000 tested, 0.27% active; inhibition, % at 25 µM; M. tuberculosis H37Rv growth with meropenem, percent inhibition; AID 434955; call rule not given here;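 also: growth measured after seven days incubation then overnight dye step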
MazF activator: activators of E. coli MazEF toxin-antitoxin RNase | P0AE70 | FAM/BHQ RNA-DNA oligo cleavage fluorescence, 5 h | activation, % at 20 µM | 350,000 tested, 0.32% active | AID 504720; in the data active = activation above about 50%
Target sequence (P0AE70 whole entry, looked up): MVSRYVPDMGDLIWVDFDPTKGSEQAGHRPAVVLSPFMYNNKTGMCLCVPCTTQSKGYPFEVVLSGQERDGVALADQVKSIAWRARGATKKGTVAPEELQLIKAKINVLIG
Mtb FBA confirm: confirmation of M. tuberculosis fructose-bisphosphate aldolase inhibitors; shares compounds with FBA Mtb inh; purified M. tuberculosis FBA, fluorescence read-out; inhibition, % at 1 µM; 5,600 tested, 78% active; AID 651616; in the data active = inhibition above about 27%
GDH-TPI counter-2: counter-screen for M. tuberculosis FBA inhibitors: GDH-TPI coupled enzyme inhibition; 5,600 tested, 81% active; shares compounds with FBA Mtb inh; AID 652141; GDH-TPI coupled enzyme counterscreen, fluorescence; inhibition, % at 1 µM; in the data active = inhibition above about 10%
Numbers stand for hits; 0 = inactive; - = not tested or not shown; + = active, no number. An excerpt weighted towards active compounds, which were near 4% of everything screened. Rule as the data show it, unless noted: active = inhibition above about 30%; inactive = the rest.

SMILES | GDH-TPI counter-1 | CCHFV vOTU inh | FBA Mtb inh | Mtb bLac sens | MazF activator | Mtb FBA confirm | GDH-TPI counter-2
CCOC(=O)[C@]12CCCC3=C1N(CCC3)C(=O)[C@@H](CC(=O)N1CCN(C(=O)C3CC3)CC1)C2 | - | 0 | - | - | - | - | -
COc1ccc(-c2cc(C(F)F)n3ncc(C(=O)NCC4CCCO4)c3n2)cc1 (stereo not given) | 0 | 0 | 29 | 0 | 0 | 96 | 76
Cc1ccc2c(c1)=NC(=O)/C(=C/c1c(O)[nH]c(=O)[nH]c1=O)C=2 | 0 | 0 | 35 | 0 | 0 | 95 | 65
COc1cc(C(C)=O)ccc1OCC(=O)Nc1cc(S(=O)(=O)N2CCOCC2)ccc1N1CCCC1 | 0 | 0 | 0 | - | 0 | - | -
O=C(NCc1cccs1)C1CCC(CNS(=O)(=O)c2cccc3cccnc23)CC1 (stereo not given) | - | 0 | - | - | - | - | -
CC(=O)Nc1cc(-c2cccc(C(=O)NCCN(C)C)c2)cn2c(-c3ccccc3)cnc12 | 0 | 0 | 0 | - | - | - | -
CCC(=O)Nc1ccc2c(c1)nc1n2CCN(CCOC)C1 | 0 | 0 | 33 | 0 | 0 | 0 | 0
COCCCNC1=C(C#N)C(=O)NC2(CCCC2)S1 | 0 | 0 | 0 | - | 0 | - | -
CCOC(=O)c1sc2nc(C)nc(NCc3ccccc3)c2c1C | 0 | 0 | 53.5 | 0 | 0 | 0 | 0
COc1ccc(/C=N/NC(=O)Cn2ccnc2C)cc1OC | 0 | 0 | 0 | 0 | 0 | - | -
N#C/C(=C\c1cccnc1)c1ccccn1 | 0 | 0 | 37.3 | 0 | 0 | 45.5 | 41.4
OC[C@@H]1[C@@H](c2ccc(Cl)cc2)C(c2ccccc2)=NN1c1ccccc1 | 0 | 0 | 54 | - | 0 | 110 | 78
C[C@@H]1ON(C)[C@H]2C[C@H]3c4cc(-c5ccc6c(c5)OCO6)ccc4CCN3C[C@@H]12 | - | 0 | - | - | - | - | -
COC(=O)Cc1nnn2c1[C@@H](C)[C@@H](c1ccccc1Br)OC[C@H](C)C2 | - | 0 | - | - | - | - | -
COc1ccc(-c2nc(C#N)c(N3CC(C)OC(C)C3)o2)cc1OC (stereo not given) | 0 | 0 | 61.5 | 0 | 0 | 97.9 | 85.2
CC1=CC=CC2=NC(=O)CC(C)(C(=O)N(CC(=O)NC3CCCC3)Cc3ccc(Cl)cc3)N12 (stereo not given) | 0 | 0 | 106 | 0 | 0 | + | +
COc1ccccc1/C=C/C(=O)NCC(=O)N/N=C/c1ccccc1 | 0 | 0 | 0 | 0 | 0 | - | -
COCCN1Cc2cc(C(=O)OC)c3c(c2C1=O)c1cc(OC)ccc1n3C(=O)c1ccccc1 | - | 0 | - | - | - | - | -
OCCCN1CCC2(CCC(c3ccccc3)CC2)C1 (stereo not given) | - | 0 | - | - | - | - | -
Fc1cccc(Cc2c(-c3ccco3)nc3c4ccccc4ccn23)c1 | - | 0 | 27 | - | - | 68 | 46
CCCCOc1ccccc1C1C(C(=O)OC)=CN(CC)C=C1C(=O)OC | 0 | 0 | 63 | 0 | 0 | 0 | 0
C/C(=N/NC(=O)COc1ccc(C(C)(C)C)cc1)c1ccc(N2CCOCC2)cc1 | 0 | 0 | 0 | - | 0 | - | -
CCOC(=O)N1CCN(CC(=O)Nc2c(C(=O)OC)[nH]c3ccccc23)CC1 | 0 | 0 | 0 | 0 | 0 | - | -
CC(=O)N1CCC2(CC1)CC(=O)c1cc(OCC(=O)NCc3ccco3)ccc1O2 | 0 | 0 | 35.4 | 0 | 0 | 120.8 | 79.6
Cc1ccccc1OCCn1cnc2cc([N+](=O)[O-])ccc2c1=O | 0 | 0 | 0 | 0 | 0 | - | -
SMILES | GDH-TPI counter-1 | CCHFV vOTU inh | FBA Mtb inh | Mtb bLac sens | MazF activator | Mtb FBA confirm | GDH-TPI counter-2
COc1ccc2c(c1)c(=O)oc1c(C)c(OC(C)C(=O)NCC3CCC(C(=O)O)CC3)ccc12 (stereo not given) | 0 | 0 | 35 | 0 | 0 | 92 | 81
Cc1ccc(S(=O)(=O)Nc2nc3ccccc3nc2NCC2CCCO2)c(C)c1 (stereo not given) | 0 | 0 | 30 | 0 | 0 | 108 | 92
O=S(=O)(Nc1ccc(-c2nc3ccccc3o2)cc1)c1ccccc1 | 42.7 | 0 | 86.6 | 0 | 0 | 130.5 | 110.0
Cc1cc(C)c2nc(-c3ccccn3)cc(C(=O)NCc3ccco3)c2c1 | 0 | 0 | 51 | 0 | 0 | + | 199
Cc1ccc2nc(-c3ccco3)c(Cc3ccccc3)n2c1 | - | 0 | 36 | - | - | 181 | 108
CCCn1nc2cc(C(=O)NCC34CC5CC(CC(C5)C3)C4)ccc2c1OCC | 0 | 0 | 29 | 0 | 0 | 0 | 0
CC(=O)Nc1cc(-c2ccc(F)cc2)cn2c(-c3ccc(F)cc3)cnc12 | 0 | 0 | 0 | - | - | - | -
COC(=O)C1=CN(Cc2cccs2)C=C(C(=O)OC)C1c1cccc(Cl)c1 | 0 | 0 | 71 | 0 | 0 | 65 | 53
CN1C(c2ccccc2)CC2CN(c3ccccc3)C(=O)C21 (stereo not given) | - | 0 | - | - | - | - | -
CCSc1nnc(NC(=O)c2ccco2)s1 | 0 | 0 | 0 | 0 | 0 | - | -
CCNC(=S)NNC(=O)c1cc(-c2ccccc2C)nc2ccccc12 | 0 | - | 0 | 0 | 0 | - | -

Bioassay records: PubChem BioAssay, several laboratories
